Screening data (PubChem BioAssay)
In the library only some 17% were active in any assay of this set; here they are far more common.
TDP1 inh – qHTS Assay for Inhibitors of Tyrosyl-DNA Phosphodiesterase (TDP1). recombinant TDP1, AlphaScreen DNA substrate cleavage. Potency, µM (series often up to 130 µM), without a hit: at the top dose activity change, negative = inhibition, most hits filed as inhibitors. Tyrosyl-DNA phosphodiesterase 1 (Homo sapiens), Q9NUW8. 350,000 compounds, 0.28% hits; note: % is set by controls: 0 for no effect and ±100 for the full control effect; nearly all actives have a fitted effect of over 40% in size
Target sequence (Q9NUW8 whole entry, looked up): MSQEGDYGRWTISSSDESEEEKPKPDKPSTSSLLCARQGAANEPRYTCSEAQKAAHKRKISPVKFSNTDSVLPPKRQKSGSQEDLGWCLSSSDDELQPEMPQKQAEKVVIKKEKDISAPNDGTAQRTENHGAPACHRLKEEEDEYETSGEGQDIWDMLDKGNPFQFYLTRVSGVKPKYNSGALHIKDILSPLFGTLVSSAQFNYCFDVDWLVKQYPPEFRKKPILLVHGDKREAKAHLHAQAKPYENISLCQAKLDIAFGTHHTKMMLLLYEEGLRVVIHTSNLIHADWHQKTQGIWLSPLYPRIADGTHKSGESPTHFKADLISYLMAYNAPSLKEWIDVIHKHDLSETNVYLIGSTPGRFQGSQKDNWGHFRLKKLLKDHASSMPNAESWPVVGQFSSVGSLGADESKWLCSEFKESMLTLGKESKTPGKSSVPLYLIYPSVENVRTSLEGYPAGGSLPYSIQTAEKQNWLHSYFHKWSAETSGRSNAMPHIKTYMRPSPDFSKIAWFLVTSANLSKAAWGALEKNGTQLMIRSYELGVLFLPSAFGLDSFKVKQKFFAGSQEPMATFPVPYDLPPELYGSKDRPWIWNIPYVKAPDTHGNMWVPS
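Signal: AlphaScreen proximity between streptavidin donor and anti-FITC acceptor beads on intact substrate. Reaction: Tdp1 1 nM, substrate 15 nM final, 5 min RT after 15 min compound preincubation.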
DT40 TDP1 no CPT – qHTS for Inhibitors of human tyrosyl-DNA phosphodiesterase 1 (TDP1): qHTS in cells in absence of CPT; DT40 Tdp1-/- hTDP1 cells, no CPT, ATP luminescence, 48 h; Potency, µM (doses to about 46.2 µM), for inactives: top-dose activity change, negative = growth inhibition, actives largely listed as inhibitors; 420,000 compounds, 15% hits; AID 686978, 2013; note: % is set by controls: 0 for no effect and ±100 for the full control effect; nearly all actives have a fitted effect of over 55% in size
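No-CPT arm: Tdp1-/-;hTDP1 DT40 cells (400/well) plus compounds, incubated ≥48 hr at 37 °C. Readout CellTiter-Glo luminescence.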
ClpP mod – qHTS Assay for Activators of ClpP; purified B. subtilis ClpP, FRET peptide cleavage, 20 min; Potency, µM (highest dose often 57.5 µM), inactives show top-dose activity change, negative = active; 340,000 compounds, 1.9% hits; active = well fitted falling curve with a large enough effect; inconclusive = small, poorly fitted or top-dose-only effect; inactive = no such curve, though single readings can be large or run the other way; note: the source files actives as falling curves though it sought activators and does not explain the sign; nearly all actives have a fitted effect of over 65% in size
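ClpP 10 microg/mL final, pH 8 Tris/KCl buffer with BSA, glycerol, Tween-20; compound pinned in; FRET-FV substrate; RT 20 min; Ex320/Em430; ΔFRET vs ADEP 5.8 microM, DMSO, no enzyme.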
TDP1 cell CPT – qHTS for Inhibitors of human tyrosyl-DNA phosphodiesterase 1 (TDP1): qHTS in cells in presence of CPT; chicken DT40 Tdp1-/-;hTDP1 cells + 20 nM CPT, ATP luminescence, 48 h; 420,000 compounds, 12% hits; Potency, µM (top dose mostly 46.2 µM), inactives show at the highest dose activity change, negative = growth inhibition, most hits filed as inhibitors; AID 686979, 2013; note: % is set by controls: 0 for no effect and ±100 for the full control effect; nearly all actives have a fitted effect of over 55% in size
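Chicken DT40 Tdp1-/- cells complemented with human TDP1, 400 cells/well, exposed to compounds plus 20 nM camptothecin for at least 48 h at 37 C; viability read as ATP content by CellTiter-Glo luminescence.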
* hit, by the source's call; [ ] = remark or other dose. Unless noted, calls come from the whole dose curve; as a rule, active = well fitted curve in the direction sought with a large enough effect; inconclusive = small, poorly fitted or top-dose-only effect, or another doubt; inactive = no such curve, though single readings can be large; an effect the other way counts as inactive or inconclusive. Potency is the fitted concentration of half-maximal effect.

`CCOc1ccc(NS(=O)(=O)c2ccc(OC)c(C)c2)cc1` gave TDP1 inh 7%, DT40 TDP1 no CPT inconclusive, ClpP mod -3% and TDP1 cell CPT inconclusive.
Screening COc1ccc([C@H]2CC(=O)C=C(c3ccc4ncccc4c3)C2)cc1OC returned TDP1 inh 3%, DT40 TDP1 no CPT 21µM*, ClpP mod 1% and TDP1 cell CPT inconclusive.
For COCCN(C(=O)c1ccc(N(C)S(=O)(=O)c2ccc(C)cc2)cc1)c1c(N)n(CC(C)C)c(=O)[nH]c1=O the results were DT40 TDP1 no CPT 12%, ClpP mod -1% and TDP1 cell CPT -6%.
Screening Cc1c(CC(=O)N2CCC(O)CC2)c(=O)oc2cc3c(cc12)CCC1(CCCCC1)O3 returned DT40 TDP1 no CPT inconclusive, ClpP mod 4% and TDP1 cell CPT inconclusive.
O=C(Nc1ccc2nc(SCC(=O)N3CCCc4ccccc43)sc2c1)c1ccccc1 was read as TDP1 inh 4%, DT40 TDP1 no CPT 18µM*, ClpP mod 14µM* and TDP1 cell CPT 21µM*.
`CCOC(=O)c1c(NC(=O)c2ccc(S(=O)(=O)N(CC(C)C)CC(C)C)cc2)sc2c1CCN(C(=O)OCC)C2` gave TDP1 inh 3%, DT40 TDP1 no CPT 0.0073µM*, ClpP mod 0% and TDP1 cell CPT -34%.
For O=C(COc1ccc(/C=N/NC(=O)c2cc3ccccc3o2)cc1Cl)Nc1ccccc1 the results were TDP1 inh 4%, DT40 TDP1 no CPT 6.5µM*, ClpP mod 9% and TDP1 cell CPT 5.2µM*.
For COc1cccc(/C=N/NC(=O)c2ccoc2C)c1O the results were TDP1 inh 7%, DT40 TDP1 no CPT 0.73µM*, ClpP mod -2% and TDP1 cell CPT 3.3µM*.
`Cc1ccc([C@H]2N[C@]3(CCCN(Cc4ccc(F)cc4)C3=O)[C@H]3C(=O)N(C)C(=O)[C@@H]23)cc1` gave DT40 TDP1 no CPT 13µM*, ClpP mod 0% and TDP1 cell CPT inconclusive.
For CC1=C(C(=O)Nc2ccccc2)C(c2ccncc2)C(C#N)=C(SCC(=O)NC2CC2)N1 (stereo not drawn) the results were TDP1 inh -1%, DT40 TDP1 no CPT -15%, ClpP mod 4% and TDP1 cell CPT -15%.
For O=C(Cn1sc2ccccc2c1=O)NC12CC3CC(CC(C3)C1)C2 the results were TDP1 inh 12%, DT40 TDP1 no CPT 1.8µM*, ClpP mod -19% and TDP1 cell CPT 1.5µM*.
For CC(=O)c1ccccc1OCC(O)Cn1c(CO)nc2ccccc21 (stereo not drawn) the results were TDP1 inh 2% and ClpP mod -11%.
Cc1nc2c3cc(F)ccc3n(Cc3ccc(F)cc3)c2s1 was read as TDP1 inh -2%, DT40 TDP1 no CPT 8.2µM*, ClpP mod 3% and TDP1 cell CPT inconclusive.
COc1ccc2oc(C(=O)OCC(=O)Nc3ccc(N4CCOCC4)cc3)c(C)c2c1 was read as DT40 TDP1 no CPT inconclusive, ClpP mod 32µM* and TDP1 cell CPT 4%.
`COC(=O)c1scc(-c2ccc(C)cc2)c1S(=O)(=O)N1CCN(c2ccc(C(C)=O)cc2)CC1` gave TDP1 inh 8%, DT40 TDP1 no CPT inconclusive, ClpP mod -2% and TDP1 cell CPT 23µM*.
For CC(C)(C)c1cc(NC(=O)C2(C)CCN2C(=O)C2(c3ccccc3)CC2)no1 (stereo not drawn) the results were DT40 TDP1 no CPT 21µM*, ClpP mod 0% and TDP1 cell CPT inconclusive.
For C=CCNC(=O)c1onc(CSc2ccc(Cl)cc2)c1C(=O)O the results were TDP1 inh 3%, DT40 TDP1 no CPT -3%, ClpP mod -1% and TDP1 cell CPT -18%.
Screening CCCCc1ccc(NC(=O)C(C)CC)cc1 (stereo not drawn) returned TDP1 inh 3%, DT40 TDP1 no CPT -10%, ClpP mod 0% and TDP1 cell CPT -20%.
For O=C1C2C3C=CC(CC3)C2C(=O)N1c1ccc(F)cc1 (stereo not drawn) the results were DT40 TDP1 no CPT 4%, ClpP mod 2% and TDP1 cell CPT 7%.
Screening COc1ccc(CN2C(=O)C(CC(C)C)Nc3ncnc(N4CCCCC4)c32)cc1 (stereo not drawn) returned TDP1 inh -1%, DT40 TDP1 no CPT inconclusive, ClpP mod -1% and TDP1 cell CPT inconclusive.
For O=S(=O)(Nc1ccc(-c2ccc3nncn3n2)cc1)c1cccc(F)c1 the results were DT40 TDP1 no CPT -18%, ClpP mod 0% and TDP1 cell CPT -25%.
CN(C)CC(=O)Nc1nc(-c2ccccc2)cs1 was read as TDP1 inh 7%, DT40 TDP1 no CPT inconclusive, ClpP mod 0% and TDP1 cell CPT -13%.
Brc1ccc2nc(C3CCCCC3)c(CC3CCCCC3)n2c1 was read as DT40 TDP1 no CPT inconclusive, ClpP mod -2% and TDP1 cell CPT inconclusive.
Screening COc1ccc(OC)c(NC(=O)CSc2cn(CC(=O)N3CCOCC3)c3ccccc23)c1 returned TDP1 inh 3%, DT40 TDP1 no CPT inconclusive, ClpP mod 0% and TDP1 cell CPT inconclusive.
COc1ccc(C=NNC(=S)NC23CC4CC(CC(C4)C2)C3)cc1OC was read as DT40 TDP1 no CPT inconclusive, ClpP mod -1% and TDP1 cell CPT inconclusive.
For COc1ccccc1OCC(O)CO (stereo not drawn) the results were TDP1 inh 5%[56.1 µM], DT40 TDP1 no CPT -3%, ClpP mod -9% and TDP1 cell CPT 2%.
CCC(Oc1ccccc1)C(=O)Nc1cccc(OCc2cc(=O)n3cccc(C)c3n2)c1 (stereo not drawn) was read as TDP1 inh 3%, DT40 TDP1 no CPT 16µM*, ClpP mod -22% and TDP1 cell CPT 23µM*.
`CC1CCc2cc(F)ccc2N1C(=O)c1ccc2c(c1)OCO2` (stereo not drawn) gave TDP1 inh -1%, DT40 TDP1 no CPT 15µM*, ClpP mod -2% and TDP1 cell CPT inconclusive.
